# Paper PMC4336329 (PLoS ONE, 2015)
# The campaign covered roughly 310,000 compounds. About 14,000 (4.5%) showed an effect of 50% or more. Effects have a minus sign here. Only a selection was taken, and strong results are over-represented in it overall.
# Target: human ether-à-go-go-related gene (hERG) potassium channel (human, UniProt Q12809)
# Assay: primary screen, population patch clamp on CHO cells stably expressing hERG; higher = less effect of the substance
# 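Note: peak tail current of the secondary pulse compared with the same well before compound.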
# human ether-à-go-go-related gene (hERG) potassium channel, sequence (Q12809 whole entry, looked up): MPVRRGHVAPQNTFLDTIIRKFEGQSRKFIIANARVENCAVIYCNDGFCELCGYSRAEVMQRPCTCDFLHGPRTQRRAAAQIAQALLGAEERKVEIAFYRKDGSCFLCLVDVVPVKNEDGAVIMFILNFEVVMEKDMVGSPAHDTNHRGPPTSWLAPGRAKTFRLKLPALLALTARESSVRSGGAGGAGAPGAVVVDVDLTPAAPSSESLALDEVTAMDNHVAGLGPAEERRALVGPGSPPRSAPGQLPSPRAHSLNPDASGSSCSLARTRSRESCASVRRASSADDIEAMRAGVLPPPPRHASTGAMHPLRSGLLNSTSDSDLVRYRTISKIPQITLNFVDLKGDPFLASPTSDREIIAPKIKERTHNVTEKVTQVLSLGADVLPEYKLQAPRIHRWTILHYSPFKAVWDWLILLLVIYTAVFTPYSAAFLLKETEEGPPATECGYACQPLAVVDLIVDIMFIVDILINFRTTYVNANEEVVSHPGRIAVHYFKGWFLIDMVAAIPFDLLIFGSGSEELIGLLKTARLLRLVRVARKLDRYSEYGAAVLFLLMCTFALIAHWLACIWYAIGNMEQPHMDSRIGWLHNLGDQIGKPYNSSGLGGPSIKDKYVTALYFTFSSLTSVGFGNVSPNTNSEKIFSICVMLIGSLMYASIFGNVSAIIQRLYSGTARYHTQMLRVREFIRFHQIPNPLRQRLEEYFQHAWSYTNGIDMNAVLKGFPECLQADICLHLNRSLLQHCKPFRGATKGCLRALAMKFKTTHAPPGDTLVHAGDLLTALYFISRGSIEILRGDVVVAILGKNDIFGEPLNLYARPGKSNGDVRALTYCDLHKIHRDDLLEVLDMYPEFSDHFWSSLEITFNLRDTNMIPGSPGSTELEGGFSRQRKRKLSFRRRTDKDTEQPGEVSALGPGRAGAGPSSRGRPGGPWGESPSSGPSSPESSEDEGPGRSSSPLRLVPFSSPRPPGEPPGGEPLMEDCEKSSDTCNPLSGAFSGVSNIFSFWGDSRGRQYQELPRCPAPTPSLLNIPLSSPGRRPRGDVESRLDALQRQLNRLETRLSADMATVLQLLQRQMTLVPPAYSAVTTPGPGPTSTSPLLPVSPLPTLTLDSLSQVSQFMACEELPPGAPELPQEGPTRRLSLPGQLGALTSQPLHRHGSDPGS
row,Structure (SMILES),"hERG current change (%, negative = inhibition) at 10uM [%]"
1,N#Cc1cc([N+](=O)[O-])ccc1N1CCN(c2ccccc2O)CC1,-35
2,CCC(c1nnnn1Cc1cccs1)N1CCN(C(=O)c2ccco2)CC1 (stereo not shown),-36.5
3,COc1cccc(-c2ncc3ccccn23)c1.O=C(O)C(=O)O,-5
4,CCOC(=O)N1CCN(Cc2nc(Cc3cccc(C(F)(F)F)c3)no2)CC1,-15
5,Fc1ccc(NC(=S)N/N=C/c2cccc(Br)c2)c(F)c1,3.9
6,CCC(C)N(CCNC(=O)CC1Oc2ccc(C)cc2NC1=O)C1CCCCC1 (stereo not shown),-71.5
7,Cc1c(/C(O)=C2/C(=O)C(=O)N(CCN3CCOCC3)C2c2cccs2)cnn1-c1ccccc1 (stereo not shown),13.6
8,COc1cccc(NS(=O)(=O)c2cc3c(cc2C)NC(=O)CO3)c1,-38.7
9,O=C(CN1CCOCC1)Nc1ncc(Cc2cccc(Cl)c2)s1,-43
10,CCN(CC)C(=O)CSC1=C(C#N)C(c2cccs2)C=C(C)N1 (stereo not shown),14.1
11,O=C(O)C(=O)O.c1ccc(COc2ccc(OCCCNC3CCCC3)cc2)cc1,-57.1
12,O=c1cc(CN2CCN(c3cccc(Cl)c3)CC2)c2cc3c(cc2o1)CCCC3,15.8
13,COc1ccc(CN2CCSCC2)c(OC)c1C,13.5
14,CCOC(=O)c1sc(NC(=O)CCN2CCN(CC)CC2)c(C(=O)OCC)c1C,-88.9
15,Cn1cnc(S(=O)(=O)NC2CCN(Cc3c(F)cccc3Cl)CC2)c1,-18.6
16,O=c1c2ccccc2c(-c2ccccc2)nn1-c1ccc(Cl)c(Cl)c1,13.3
17,Br.COc1ccc(C2=CSC3=NCCN23)cc1F,-13.9
18,CC(C)(C)CN1CCN(Cc2nc(-c3ccc(F)cc3)cs2)CC1CCO (stereo not shown),-62.5
19,COc1ccc(N(CC(=O)Nc2ccccc2C(=O)N2CCOCC2)S(=O)(=O)c2ccc(F)cc2)cc1,-44.6
20,O=C(NCc1ccccc1)c1cc(-c2ccncc2)nc2ccccc12,-34
21,COc1ccc(/C=N/NC(=O)c2ccccc2OCc2ccccc2)c(OC)c1,-53.8

row,Structure (SMILES),"hERG current change (%, negative = inhibition) at 10uM [%]"
1,Brc1ccc(C2=CSC3=NCCN23)cc1,-29.5
2,O=S(=O)(c1ccccc1)N1CCN(Cc2ccccc2)CC1,19.3
3,O=C(CCCNS(=O)(=O)c1cccs1)N1CCN(c2ccc(F)cc2)CC1,-43.2
4,Cc1cccc(-c2nc(CN3CCN(Cc4cccc(F)c4)CC3)c(C)o2)c1,-47
5,CC(NC(=O)c1cc([N+](=O)[O-])cc([N+](=O)[O-])c1)C1CC2CCC1C2 (stereo not shown),-7.55
6,COc1ccc(Cl)cc1NC(=O)CN(C)C(=O)c1ccc(COc2ccccc2)cc1,13.5
7,CN(c1ccc(C(=O)N2CCCCCC2)cc1)S(=O)(=O)c1ccc(Cl)cc1,-63
8,COc1ccc(-c2nc(CS(=O)CC(=O)NCc3ccccn3)c(C)o2)cc1 (stereo not shown),6.44
9,COCCN(CC1CCCN(C2Cc3ccccc3C2)C1)C(=O)CCSC (stereo not shown),-45.8
10,COc1cc(OC)cc(-c2nnc(SCc3cccc(C(=O)O)c3)o2)c1,8.29
11,COc1ccc(S(=O)(=O)N2CCC(NC(=O)c3ccccc3)CC2)cc1,17.8
12,CC1=CC(C)(C)N(C(=O)CSc2nnc(N)s2)c2cc(C)c(C)cc21,-6
13,O=C(C(Cc1ccccc1)n1cccc1)N1CCN(C2CCCCC2)CC1 (stereo not shown),-56.6
14,O=C(NCCc1ccccc1)c1cnc2ccccn2c1=O,-12
15,CN(C)c1cccc(NC(=O)c2ccco2)c1,-73.3
16,CCc1nn(CCCN2CCN(c3cccc(Cl)c3)CC2)c(=O)n1CCOc1ccccc1.Cl,-65
17,CC(C)CCn1cnc2c(oc3nc4c(cc32)CCCC4)c1=O,-16.6
18,CC(C)CN1CCC(=O)N(CCO)CC1,1.33
19,Cc1cc(C)n(-c2nc(NCC3CCCO3)c3c4c(sc3n2)COC(C)(C)C4)n1 (stereo not shown),-20.2
20,Cc1ccc(C(C(=O)NC2CCCCC2)N(C(=O)c2csnn2)C2CCCC2)o1 (stereo not shown),-7.71
21,Cc1ccc(S(=O)(=O)N(CC(=O)O)Cc2ccccc2F)cc1,3.18

row,Structure (SMILES),"hERG current change (%, negative = inhibition) at 10uM [%]"
1,O=C(c1ccccc1F)N1CCN(c2ccc([N+](=O)[O-])c3cccnc23)CC1,-65.5
2,O=C(c1ccco1)N1CCN(C(=O)c2cc(-c3ccccn3)nc3ccccc23)CC1,-34.8
3,O=C(CCCc1c[nH]c2ccccc12)Nc1ncccc1O,14.7
4,O=C1C(c2ccc(F)cc2)N(C2CCCCC2)C(=O)CN1C1CCCC1 (stereo not shown),-34.1
5,COCCN(C(=O)COC(=O)CCc1ccc(OC)cc1)c1c(N)n(Cc2ccccc2)c(=O)[nH]c1=O,27.6
6,COc1cc(C(=O)NCC(=O)N/N=C(/C)c2cccs2)cc(OC)c1OC,-0.388
7,CCOC(=O)c1[nH]c2ccc(Br)cc2c1NC(=O)CCN1CCC(C(=O)OCC)CC1,-73.9
8,O=c1c2ccccc2oc2nc(-c3ccco3)n(Cc3ccccc3)c(=O)c12,-9.22
9,COc1ccc(NC(C)=O)cc1CNC(=O)CN1CCOCC1,19.1
10,CCO[C@@H]1OC(C(=O)NCc2ccccc2)=C[C@H](c2cn(C(C)=O)c3ccccc23)[C@H]1CCCO,-82.9
11,O=C(c1ccc(F)cc1F)N1CCN(c2ccccn2)CC1,0.804
12,COc1ccc(C(=O)N/C(=C\c2ccc3c(c2)OCO3)C(=O)NCCc2nc3ccccc3[nH]2)cc1,-39.4
13,Cc1ccc(NC(=O)NC(=O)CN2CCC(C(N)=O)CC2)c(C)c1,12
14,COc1cc(CN2CCN(C(c3ccccc3)c3ccccc3)CC2)cc(OC)c1OC.O=C(O)C(=O)O,-17.2
15,COc1ccc(CCNC(=O)CCCCC(=O)NCCc2ccc(OC)c(OC)c2)cc1OC,4.7
16,Cc1ccc(NC(=O)C2(C)Cc3ccccc3C(=O)O2)cc1 (stereo not shown),-5.03
17,COc1ccc(/C(C)=N/NC(=O)c2ccccc2OCc2ccccc2)c(OC)c1,11.2
18,Cc1nn(CCOc2ccccc2)c(=O)n1-c1ccc(Cl)cc1,-3.66
19,COc1ccc([C@H]2CC(=O)C=C(c3ccc(Cl)cc3C)C2)cc1,4.03
